Among all 31,000 sequences or so, about 1,400 (4.5%) were called active. The sample as a whole holds a higher share of actives than the screen did. A number with no mark means an inactive call.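 Rule for the calls: active = median seed-adjusted z-score above 1 or below -1; inactive = the rest.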
Experiment: Novel Modifiers of Survival Motor Neuron (SMN) Protein: Gene Identification via Genome-wide siRNA Screen;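 note: luminescence tracks full-length SMN protein made from the SMN2 reporter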
Conditions: HEK293T SMN2-luciferase reporter, siRNA knockdown, 72 h; actives lie on both sides
Method in brief: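 Each of three siRNAs per gene is reverse-transfected (1 pmol) into reporter HEK293T cells whose luciferase output tracks SMN protein level. After 72 h culture, ONE-Glo luminescence is control-normalized, log10-transformed and MAD-standardized; Common Seed Analysis deprioritizes seed-driven hits.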

| Sequence | median seed-adjusted z-score |
| --- | --- |
| GCACUGAUGACAACAACUATT against HTR1F | -0.127 |
| UGAGAAUUGUGGAUCCGGATT against CSTF2 | 0.586 |
| CUAUAGCUGUCUCCCAGAATT against PRICKLE2 | -1.12 (active) |
| ACAAGAUGACCAACACUAATT against ARHGAP1 | -1.14 (active) |
| CUACAGUCGGGAACAUGAATT against CLK3 | -1.11 (active) |
| GAACUUACCUUCAACUACATT against NSD1 | -0.372 |
| UCAUAUAGGCAAAAUUUAATT against POU3F2 | -0.179 |
| UGCUAGUCCUGGGAACAGATT against PPM1J | -0.901 |
| GCAUCGAAUUUGCAGAACATT against PNN | 1.29 (active) |
| GUUCAUCUCUUGUAAGGAUTT against CABP5 | 0.372 |
| GAUAAAAGGAUGGAUGAAATT against PRPF6 | -1.06 (active) |
| GUAAAUCACCGGCUACAAATT against ITGA3 | 0 |
| GAGCUGACUUCGGAACUAATT against LCN2 | 0.123 |
| GGAUGGUCUUUUAGUAAGATT against CBR4 | -0.66 |
| GCACCUUCGUCUACAAGGATT against PDE6A | 1.25 (active) |
| CAAACUAUCUCUGAAAAUATT against TRYX3 | 2.3 (active) |
| CGCACGGACUGUACCAUUUTT against ETV2 | 0 |
| GAAACGCAAGGGUACAGAATT against RUVBL2 | -0.0764 |
| GAUGAUUACCUGCAGAGCATT against MYD88 | -0.365 |
| GGACAAAGACUGUCGCCUATT against DHX35 | -0.066 |
| CGACUAUGCUUUAGAUUAUTT against MAS1 | -0.0551 |
| GAGCUUGUAUAUGAAGCUATT against PDCD4 | -0.0842 |

| Sequence | median seed-adjusted z-score |
| --- | --- |
| CUCUACACCGUGUACAUCATT against CHRM4 | -0.856 |
| UUCCCAUAUUUAUUCGGACTT against AMH | -0.255 |
| GGAGUUCUGUAACUCACUUTT against SLC38A2 | -1.04 (active) |
| CCUGAUUACUAUAAGAUCATT against BRD4 | 1.13 (active) |
| GACUAAUGGAUGAAGCUAATT against PBK | -0.311 |
| AGAGCAAAACAGUCCGAUATT against PCDH8 | -1.03 (active) |
| CCAGGACAUUCGAAAGCGATT against TRAF4 | -1.16 (active) |
| CGUGAUCUCAAGUCCAACATT against MAP3K11 | 0.773 |
| GAUCUGGUCGAGUUUAAAATT against NAT2 | -0.0495 |
| AGGUAGAAUGGACAAGUGATT against PPP1R11 | -0.498 |
| GUUGAGGUCUGGUAACAGATT against TMED1 | 0 |
| UCAUCACAGCGGUACUGUATT against ITGAX | -0.0677 |
| ACCGCUAUGUCUACAUGUUTT against FADS6 | -0.637 |
| GCACUGUCACUAAGCAGAATT against CHEK2 | 0.585 |
| GUCUCGAUGGAGCAAAGUATT against TCERG1 | 0.415 |
| GCACGAGGUUUUCACCUAUTT against SRMS | -1.58 (active) |
| CCAUUGUCACGGGCUUGUATT against ENPP3 | 0.66 |
| CAUGUACUAUUUUCAGUAUTT against SETD8 | -1.52 (active) |
| GUGAUGUCAUUAGGCAGAATT against CRIP3 | 1.7 (active) |
| GAACGUACUCUUGCUUAUATT against ATP6V1D | 0.594 |
| GCAGUACGGAAGCUACCGATT against SS18L1 | -0.174 |
| GACCCAUUGCUGUCCAACATT against EMID1 | 0.979 |

| Sequence | median seed-adjusted z-score |
| --- | --- |
| GAGAGAAACUGUCAGAGUATT against RNF185 | -0.388 |
| GCUCGGUGGAAAAACGUGATT against SCN3A | -0.0556 |
| CUAUGUACCGCUUCACUGATT against MMP9 | -1.15 (active) |
| CCUUAGAUCUCGCGAAGAATT against DCT | -0.184 |
| CAUGGAAAAUGAUGACGAATT against PPP4R2 | 0.211 |
| CAAGGUCUGUAGUCAAAAUTT against ZNF677 | -0.441 |
| UGCUCAGCAGUACAACGUATT against SYN1 | -0.458 |
| GCUGGAAAAGGUUAACGAATT against PKNOX1 | 0.68 |
| GGAAAUCUGUCACAUCGUATT against NR1I3 | 0.000933 |
| GCUGCAUCGUAAGACAUUUTT against PCGF6 | 0.536 |
| GGACUCACCAAAUAGAUCATT against ZNF818 | -0.223 |
| GGCAAGUGCUUCACUCAAATT against ZNF665 | 1.13 (active) |
| GUACUGGAGUGAUGAGUUUTT against PARP12 | -0.287 |
| GAGUUUUUAUGGACUCUCATT against GRIK4 | 0.249 |
| ACGGCUCUGUGGACACAGATT against GPR78 | 0.607 |
| GGAACAGGAUGAAUAUGCATT against HADHB | -0.188 |
| CCACCCGGACGAUAUCUUUTT against PPARA | 0.113 |
| CCAUCAAAAUCGCAGACUUTT against DDR1 | -0.166 |
| UCAUCAAUGCUACUGGUUATT against TM7SF2 | -0.674 |
| CGUGGACUCCCACUUCCAATT against OGG1 | -0.128 |
| GAGAGAUUGUGAUUGGAGATT against BHMT | 0 |
| CCACGGCUGCAACAUCUUUTT against PDE2A | -0.2 |

| Sequence | median seed-adjusted z-score |
| --- | --- |
| GCUCAUAGGUAAGAAUUGUTT against NUBP1 | -0.0975 |
| GGACCCUACCAGAACUACATT against SEMA6D | 0.0624 |
| GGACCUAGUGUGAGCAUAATT against COL14A1 | 0.19 |
| CCAACGAUCUGGACCGUGUTT against MED16 | -0.6 |
| CUAGAUAUCGUGGACCUCATT against PYDC1 | -1.44 (active) |
| CUAUUGUAAAAGUAUGGAATT against ARL6IP2 | 0.274 |
| GCUAUAUCAGGAUGAGAUATT against ATG5 | -0.0597 |
| GAGUCAGGAUCGCAAGUCATT against SAFB2 | 0.0394 |
| GGUGGAGGACCAAACAGAATT against MGAT4B | 0.0142 |
| GGAGCUUUGUCAAGAAGAUTT against FKBPL | -1.11 (active) |
| GACCCAUGGUAAAAUGCAATT against TWIST1 | -0.159 |
| GGACGGAUCUCAAUCGAAATT against CPO | 0.0875 |
| GGAAAGAUCUUCAAUCAUATT against ZNF597 | 0.366 |
| GGAGCCUAUCAUAACCUUATT against ZNF484 | 0.2 |
| CAUAGUAGAUCAAAUCUUATT against ZNF284 | 0.21 |
| GAGUCGAGUUUGAUGAAGATT against GSTA4 | -0.848 |
| CCUCAGCUUUUACAGCAAATT against RAD23A | -1.13 (active) |
| CCCAGUUUCUAGUCUGCUATT against SHKBP1 | 0.345 |
| CCACGAUCGUUCACAAGGATT against KCTD4 | 0.649 |
| GUGCUUCAGUAGGUAUGUATT against ASNS | -1.1 (active) |
| GAUGAUGACUUACAUAGAATT against TRRAP | -1.25 (active) |
| GGAGAACCAUAGAAAACCATT against RIPK3 | 0.123 |

| Sequence | median seed-adjusted z-score |
| --- | --- |
| GCCUUCCACGCUUUCCUGATT against RGS16 | 0 |
| GGAAGAUUCAGUUAACAUUTT against NUDT3 | 0.674 |
| GAACUAGCACGCAUCAAGATT against PPM1G | 0.073 |
| GGAUGUUUUCGAAACGCAUTT against BRDT | -0.357 |
| GCACUUCUCUUAAGGACGATT against UNC13B | -0.0216 |
| CCGUCUAUAUGGAGUCUUUTT against ROR1 | -0.0044 |
| CGAGAAAUCCCACAAGCGATT against NOVA2 | 0 |
| CCUGAUUUCUUGUGAUACATT against DNAJC24 | -0.0166 |
| CCACUGGAAUGGUACUUAUTT against UBR1 | -0.775 |
| GGUGCUGAAUGUGGAGUAATT against DNAJC3 | 0.502 |
| CUUCGUAUGUUUACAAGAATT against GUCY2C | -0.0181 |
| CAGUGAAUAUGGAACCGGATT against CHD3 | 0.589 |
| CCCUCAUCAAGAACUUUCATT against S100A14 | 0.0172 |
| GAGCUGUAUUUCUAUGUCATT against PLXNA3 | 0.255 |
| ACCUGACCGUGUCGCUAUATT against DHRSX | -0.686 |
| CGAACUCCGCUUUUUCUUATT against FZD7 | -0.159 |
| CAUCACCUAUUGGAUCCAATT against MMP9 | -1.15 (active) |
| CACUUUUUAUAUUUACGUATT against TSPAN4 | 0.417 |
| GCAUAACUUGAAUAGUACATT against AKAP11 | -0.0405 |
| UAAUUGACCUGACCAGUUUTT against SLC30A8 | -0.767 |
| CAACAACCUUACACGAGUATT against LRIG2 | 0.386 |
